This is an account of results in PubChem BioAssay.

Assay [1] in a line: E. coli DRC41 culture turbidity changes, primary screen, E. coli filamentation inducer project, strain DRC41, OD650, 48 h (AID 1152).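 Note: E. coli MC1000 strain DRC41 lacking acrAB efflux pump and sulA.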 Particulars: E. coli DRC41 (acrAB sulA), higher = more signal, called active from +8 up or from −8 down.
The nature of assay [2]: small-molecule binders of probe aLefty1, primary screen, biochemical, small-molecule microarray, 635/667 nm fluorescence (AID 1153).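 Note: score merges spot fluorescence with signal-to-noise ratio from the scanned slide images.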 Particulars: higher = more signal.
Assay [3] in a line: PSAC antagonists in infected red cells, primary screen, cell-based, P. falciparum Indochina, OD700, 1 h (AID 1154). The conditions noted are these: P. falciparum Indochina infected RBC osmotic lysis, higher = more signal, called active from +8 up or from −8 down.
Assay [4] is described as follows: PSAC antagonists in infected red cells, primary screen, cell-based, P. falciparum Indochina, OD700, 2 h (AID 1155).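 Note: lysis reports solute entry through the parasite surface anion channel PSAC; channel blockers reduce lysis of infected cells.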 The conditions noted are these: P. falciparum Indochina infected erythrocytes, osmotic lysis OD700; higher = more signal, called active from +8 up or from −8 down.
Assay [5] in a line: osmotic lysis modulators in infected erythrocytes, primary screen, PSAC antagonist project, cell-based, P. falciparum Indochina, OD700, 3 h (AID 1156). Particulars: higher = more signal, called active from +8 up or from −8 down.
Assay [6] is described as follows: PSAC antagonists in infected red cells, primary screen, cell-based, P. falciparum Indochina, OD700, 18 h (AID 1157). Particulars: P. falciparum Indochina infected erythrocytes, osmotic lysis OD700, 18 h; higher = more signal, called active from +8 up or from −8 down.
Assay [7] can be described thus: modulators of S6 phosphorylation in cells, primary screen, cell-based, A549, cytoblot, luminescence, serum-stimulated (AID 1158).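 Note: serum-stimulated A549 lung adenocarcinoma cells; signal is phosphorylated S6 detected by cytoblot immunostaining with HRP secondary.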 Particulars: A549 phospho-S6 cytoblot, 5 h, higher = more signal.
The target of assay [8] is NADPH oxidase 2 (Homo sapiens) (UniProt P04839). Description: NOX2-dependent H2O2 signal modulators, primary screen, NOX inhibitor project, cell-based, HEK293-NOX2, PMA-stimulated, Amplex Red fluorescence (AID 1159). Note: test concentration not given here. The conditions noted are these: 45 min, higher = more signal, called active from +8 up or from −8 down.
Sequence of NADPH oxidase 2 (Homo sapiens) (P04839 whole entry, looked up): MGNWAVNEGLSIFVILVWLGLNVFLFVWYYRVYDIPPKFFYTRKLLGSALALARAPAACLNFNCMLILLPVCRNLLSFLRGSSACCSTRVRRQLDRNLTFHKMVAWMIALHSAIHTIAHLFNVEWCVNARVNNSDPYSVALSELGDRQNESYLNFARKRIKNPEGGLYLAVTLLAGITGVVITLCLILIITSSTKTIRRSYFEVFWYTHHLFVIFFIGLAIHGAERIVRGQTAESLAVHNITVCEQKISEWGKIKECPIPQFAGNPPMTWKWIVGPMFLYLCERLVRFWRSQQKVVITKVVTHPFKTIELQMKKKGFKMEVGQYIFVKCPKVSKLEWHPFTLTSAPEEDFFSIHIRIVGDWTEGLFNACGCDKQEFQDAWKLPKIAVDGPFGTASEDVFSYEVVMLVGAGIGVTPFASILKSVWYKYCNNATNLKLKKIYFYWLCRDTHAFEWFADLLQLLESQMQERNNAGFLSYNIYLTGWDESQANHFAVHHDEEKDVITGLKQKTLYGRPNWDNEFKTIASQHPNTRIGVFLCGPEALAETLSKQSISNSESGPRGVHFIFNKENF
In assay [9] the target is NADPH oxidase 4 (Homo sapiens) (UniProt Q9NPH5). In words: NOX4-dependent H2O2 signal modulators, primary screen, NOX inhibitor project, cell-based, HEK293-NOX4, tetracycline-induced, Amplex Red fluorescence (AID 1160). Particulars: 45 min, higher = more signal, called active from +8 up or from −8 down.
Sequence of NADPH oxidase 4 (Homo sapiens) (Q9NPH5 whole entry, looked up): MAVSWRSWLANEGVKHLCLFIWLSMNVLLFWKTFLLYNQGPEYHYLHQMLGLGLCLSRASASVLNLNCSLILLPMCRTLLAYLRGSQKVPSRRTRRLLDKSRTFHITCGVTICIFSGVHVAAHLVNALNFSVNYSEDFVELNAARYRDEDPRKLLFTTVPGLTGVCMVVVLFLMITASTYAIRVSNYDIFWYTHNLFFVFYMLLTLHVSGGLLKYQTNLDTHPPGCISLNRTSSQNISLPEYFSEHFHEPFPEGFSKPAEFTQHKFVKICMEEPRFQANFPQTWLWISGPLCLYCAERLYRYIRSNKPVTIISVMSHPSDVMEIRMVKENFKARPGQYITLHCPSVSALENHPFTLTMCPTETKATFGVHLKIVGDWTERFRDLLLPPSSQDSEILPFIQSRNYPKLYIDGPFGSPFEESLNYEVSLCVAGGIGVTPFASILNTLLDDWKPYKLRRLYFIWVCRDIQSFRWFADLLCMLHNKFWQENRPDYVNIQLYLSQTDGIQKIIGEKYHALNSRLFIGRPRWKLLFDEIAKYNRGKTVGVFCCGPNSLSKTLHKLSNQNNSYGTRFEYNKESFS
Assay [10] deals with NADPH oxidase 5 (Homo sapiens) (UniProt Q96PH1). In words: NOX5-dependent H2O2 signal modulators, primary screen, NOX inhibitor project, cell-based, HEK293-NOX5, Amplex Red fluorescence (AID 1161). Particulars: HEK293-NOX5, ionomycin, 45 min, higher = more signal.
Sequence of NADPH oxidase 5 (Homo sapiens) (Q96PH1 whole entry, looked up): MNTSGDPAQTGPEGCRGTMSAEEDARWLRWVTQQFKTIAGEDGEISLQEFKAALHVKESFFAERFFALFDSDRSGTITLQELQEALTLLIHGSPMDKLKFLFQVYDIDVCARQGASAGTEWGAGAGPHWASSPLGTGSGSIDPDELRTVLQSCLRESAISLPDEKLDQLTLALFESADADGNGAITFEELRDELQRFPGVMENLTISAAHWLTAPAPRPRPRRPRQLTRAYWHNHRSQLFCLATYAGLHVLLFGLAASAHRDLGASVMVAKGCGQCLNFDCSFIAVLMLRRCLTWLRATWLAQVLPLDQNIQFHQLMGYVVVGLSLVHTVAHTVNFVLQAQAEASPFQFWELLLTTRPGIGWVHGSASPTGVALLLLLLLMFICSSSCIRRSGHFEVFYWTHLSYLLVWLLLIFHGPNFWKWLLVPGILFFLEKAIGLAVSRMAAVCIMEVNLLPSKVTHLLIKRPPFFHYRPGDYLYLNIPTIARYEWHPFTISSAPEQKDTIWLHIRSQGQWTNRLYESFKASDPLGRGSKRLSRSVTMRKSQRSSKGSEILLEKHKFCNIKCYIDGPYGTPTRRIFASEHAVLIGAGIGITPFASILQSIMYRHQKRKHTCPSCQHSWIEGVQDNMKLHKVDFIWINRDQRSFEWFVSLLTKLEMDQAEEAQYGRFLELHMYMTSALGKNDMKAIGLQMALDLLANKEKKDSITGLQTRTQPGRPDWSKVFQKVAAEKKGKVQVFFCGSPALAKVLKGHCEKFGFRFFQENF
Assay [11] in a line: A549 cell viability effects, profiling panel, calcein-AM fluorescence, 48 h, basal (AID 1162). Note: test concentration not given here. The conditions noted are these: higher = more signal.
Assay [12] can be described thus: adipocyte viability effects, profiling panel, cell-based, 3T3-L1 adipocytes, calcein-AM fluorescence, 48 h, basal (AID 1163). Note: test concentration not given here. Particulars: 3T3-L1 adipocytes viability, higher = more signal.
Assay [13] in a line: HepG2 cell viability effects, profiling panel, calcein-AM fluorescence, 48 h, basal (AID 1164). Note: test concentration not given here. Particulars: higher = more signal.
The nature of assay [14]: MM1S cell viability effects, profiling panel, calcein-AM fluorescence, 48 h, basal (AID 1165).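 Note: viability of MM1S multiple myeloma cells under basal unstimulated conditions; test concentration not given here.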 Particulars: higher = more signal.
A short description of assay [15]: basal RPMI8226 viability, no added stimulus, profiling panel, cell-based, calcein-AM fluorescence, 48 h, PK04 Diversity Set (AID 1166).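 Note: cells grown under basal conditions without added stimulus; test concentration not given here.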 The conditions noted are these: RPMI8226 myeloma viability, higher = more signal.
Assay [16] can be described thus: basal HepG2 mitochondrial membrane potential changes, profiling panel, cell-based, JC-1 fluorescence, 24 h, 100 nL compound (AID 1167). Note: test concentration not given here. Particulars: higher = more signal.
Assay [17] can be described thus: basal 3T3-L1 adipocyte mitochondrial potential changes, profiling panel, cell-based, JC-1 fluorescence, 3T3-L1 adipocytes, 24 h, 100 nL compound (AID 1168). Note: test concentration not given here. The conditions noted are these: JC-1 mitochondrial fluorescence, higher = more signal, called active from +8 up or from −8 down.
Assay [18] in a line: basal RPMI8226 mitochondrial membrane potential changes, profiling panel, cell-based, JC-1 fluorescence, 24 h, 100 nL compound (AID 1169). Note: test concentration not given here. The conditions noted are these: RPMI8226 myeloma, JC-1 mitochondrial potential fluorescence, higher = more signal.
A short description of assay [19]: basal MM1S mitochondrial membrane potential changes, profiling panel, cell-based, JC-1 fluorescence, 24 h, 100 nL compound (AID 1170). Note: test concentration not given here. The conditions noted are these: higher = more signal.
The nature of assay [20]: A549 lung cancer cell viability effects, profiling panel, resazurin fluorescence, 24 h, PK04 Diversity Set (AID 1171). Note: test concentration not given here. Particulars: higher = more signal, called active from +8 up or from −8 down. A general note: Alamar Blue is a resazurin reagent that responds to reducing activity.

The source made the active and inactive calls.

Regarding `O=C(N1CCCCC1)[C@]1(CCS(=O)(=O)c2ccccc2)N=C(c2ccc(OCCCO)cc2)O[C@@H]1c1ccccc1`, the z-score in [1] was -0.725 (inactive); in [3] it was 27.2 (active); in [4] it was 19.5 (active); in assay [5] it was 2.02 (inactive); in assay [6], -0.192 (inactive); in assay [7] it was 1.54. The z-score is -2.96 (inactive) in assay [8]; -1.7 (inactive) in assay [9]; -1.94 in assay [10]; -1.64 in [11]; 1.68 in assay [12]; -0.663 in [13]. Further, the z-score was -1.5 in assay [14]; -3.65 in assay [15]; -0.0371 in assay [16]; -0.136 (inactive) in assay [17]; -1.1 in assay [18]; -0.751 in assay [19]. Also, the z-score in assay [20] was -1.32 (inactive). This compound had a composite z-score in assay [2] of 1.17.
As to `[N-]=[N+]=NCc1ccccc1[C@H]1OC(c2ccc(OCCCO)cc2)=N[C@@]1(Cc1ccccc1)C(=O)NCC(O)CO` (stereo not given in full), the z-score is -0.112 (inactive) in assay [1]; 25.4 (active) in [3]; 12.1 (active) in assay [4]; 1.87 (inactive) in assay [5]; 1.67 (inactive) in assay [6]; -0.09 in [7]. For the same compound, the z-score in [8] was 0.046 (inactive); in [9], 0.497 (inactive); in assay [10], -0.796; in assay [11], 0.347; in assay [12] it was -0.445; in [13] it was 0.547. Also, the z-score in assay [14] was -1.9; in assay [15], -1.36; in assay [16] it was 0.831; in [17], -0.699 (inactive); in assay [18] it was -0.399; in assay [19], -1.11. In addition, in assay [20], the z-score was 0.951 (inactive). The same compound yielded a composite z-score in [2] of 1.61.
For the compound `O=S(=O)(NCCCO)c1ccc(Br)cc1`, the z-score is 0.949 (inactive) in assay [1]; 0.168 (inactive) in assay [3]; -0.852 (inactive) in [4]; -1.21 (inactive) in [5]; -1.71 (inactive) in assay [6]; 0.679 in assay [7]. In addition, the z-score in [8] is -1.2 (inactive); in assay [9] it was -0.0431 (inactive); in assay [10] it was 0.102; in assay [11] it was 0.819; in [12] it was -0.307; in assay [13], 0.492. Moreover, the z-score in [14] is 0.704; in assay [15], 1.24; in [16], 0.76; in [17], 0.371 (inactive); in [18], 0.514; in [19], -0.722. The z-score in [20] is -0.285 (inactive). In addition, the composite z-score in [2] was 0.103.
As for `COC(=O)[C@@]1(Cc2ccc(F)cc2)[C@H]2c3cc(C(=O)N(C)C)n(Cc4ccccn4)c3C[C@H]2CN1C(=O)c1ccccc1`, the z-score in [1] is -1.37 (inactive); in assay [3] it was 0.755 (inactive); in assay [4] it was -0.692 (inactive); in assay [5] it was 0.336 (inactive); in assay [6], -1.68 (inactive); in assay [7], 0.388. The z-score in assay [8] is 0.467 (inactive); in assay [9] it was 1.2 (inactive); in assay [10], -2.82; in [11] it was -1.48; in [12] it was 0.311; in assay [13], 0.291. Also, the z-score in assay [14] was 0.263; in [15], -0.519; in [16], -0.21; in assay [17] it was -0.858 (inactive); in [18] it was -0.715; in [19], -1.01. The z-score in assay [20] is 0.45 (inactive). Besides, in assay [2], the composite z-score stood at 1.13.
As to `O=C1C[C@@](C(=O)O)(c2ccc([N+](=O)[O-])cc2)[C@@H](c2ccc(CO)cc2I)N1CC12CC3CC(CC(C3)C1)C2`, the z-score in assay [1] was -0.455 (inactive); in assay [3], 27.4 (active); in [4], 22.3 (active); in assay [5], 3.79 (inactive); in assay [6] it was 2.73 (inactive); in assay [7] it was -0.429. In addition, the z-score in assay [8] is 1.11 (inactive); in assay [9] it was -0.681 (inactive); in assay [10] it was 1.72; in assay [11], -1.27; in [12] it was -1.05; in [13], -4.72. Besides, the z-score was -3.8 in assay [14]; -4.35 in [15]; -2.54 in assay [16]; -1.28 (inactive) in assay [17]; -0.811 in assay [18]; -2.41 in [19]. Besides, in assay [20], the z-score was -1.77 (inactive). The composite z-score in assay [2] amounted to 0.271.
`COC(=O)[C@@]1(Cc2ccc(OC)cc2)[C@H]2c3cc(C(=O)N4CCCC4)n(CCN4CCOCC4)c3C[C@H]2CN1C(=O)c1ccccc1`: the z-score in assay [1] is -0.861 (inactive); in assay [3], 0.32 (inactive); in [4] it was -0.288 (inactive); in assay [5] it was 0.366 (inactive); in [6], 0.225 (inactive); in assay [7], -0.286. In addition, the z-score in [8] is 0.99 (inactive); in [9], -0.245 (inactive); in assay [10] it was -3.66; in [11], -1.35; in [12], 0.077; in assay [13], 0.707. Moreover, the z-score in assay [14] was 0.847; in [15] it was -1.16; in [16], 2.52; in assay [17], 0.642 (inactive); in assay [18], 0.28; in [19], -0.936. In assay [20], the z-score is 0.0452 (inactive). In [2], this compound had a composite z-score of 2.2.
For `C=CCC(OC(C)=O)[C@@H]1[C@@H](N(Cc2ccc(-c3cccc(C(F)(F)F)c3)o2)C(=O)c2ccc(C)cc2)c2cc(OCCCO)ccc2N1C(=O)c1ccc2ccccc2n1` (stereo not given in full), the z-score in [1] was 1.55 (inactive); in [3] it was 1.97 (inactive); in [4], 0.435 (inactive); in assay [5], -0.225 (inactive); in [6] it was 0.0644 (inactive); in assay [7], -0.218. The z-score is -0.0312 (inactive) in assay [8]; 0.95 (inactive) in assay [9]; 2.06 in [10]; 1.03 in [11]; 0.27 in assay [12]; 1.91 in [13]. For the same compound, the z-score was -0.0472 in [14]; -0.526 in assay [15]; 2.67 in assay [16]; -0.351 (inactive) in assay [17]; 0.962 in assay [18]; -0.165 in assay [19]. The z-score in [20] is 0.16 (inactive). Besides, the composite z-score in assay [2] amounted to 0.235.
Take `O=C1O[C@@H](c2ccccc2)[C@@H](c2ccccc2)N2[C@@H](c3ccccc3OCCO)[C@]3(C(=O)Nc4ccc(C#CC5(O)CCCCCC5)cc43)[C@@H](C(=O)NC[C@H](O)c3ccccc3)[C@H]12`: the z-score is -0.95 (inactive) in [1]; 1.87 (inactive) in assay [3]; 1.98 (inactive) in assay [4]; -1.02 (inactive) in assay [5]; 1.49 (inactive) in [6]; -0.308 in [7]. Besides, the z-score in [8] was 2.02 (inactive); in [9] it was 0.973 (inactive); in assay [10] it was 2.17; in assay [11], -0.724; in assay [12], 0.737; in [13] it was -3.6. The z-score was -3.31 in assay [14]; -4.17 in assay [15]; -1.14 in assay [16]; 0.986 (inactive) in assay [17]; -0.935 in [18]; -1.98 in assay [19]. In [20], the z-score was -2.91 (inactive). This compound registered a composite z-score in [2] of 1.38.
